Among the data in PubChem BioAssay AID1578 (Sanford-Burnham Center for Chemical Genomics, 2009) are inhibition values, retold here.

Screen size: about 290,000 compounds; about 3,000 (1%) were called active. This excerpt belongs to a sample that is enriched for actives. A number with no mark means an inactive call. No stated cut-off is given here; in the data, active means inhibition mostly above about 36% (no sharp cut-off); inactive means mostly below about 34%.

The assay is described as follows: NOD1 signaling inhibitors, primary screen, cell-based, luminescence, uHTS (AID 1578).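 Further: HEK-293T reporter cells stimulated with the NOD1 agonist gamma-tri-DAP.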 To be noted: NOD1-driven NF-kB luciferase reporter cells, at 4 µM, hits give high values.
The inhibition is the relative decrease from the control value, in per cent. Take `C(=N\n1cnnc1)/c1cccc2ccccc12`: the inhibition is 7.2%.

In the case of `COCC(=O)OCn1nnc2ccccc2c1=O`, the inhibition is 3.6%. For `C/C(=N\NC(=O)COc1ccc(C(C)(C)C)cc1)c1ccc(-n2ccnc2)cc1` the value was -48%. For `COc1ccc(COc2cc(-c3cccc(OC)c3)nc3ccc(NC(=O)c4ccccc4)cc23)cc1`, the inhibition is 48.6%.

`CCN1CCN(Cc2ccc(C(=O)Nc3ccc(C)c(NCc4cnc(NC(=O)OC)cn4)c3)cc2C(F)(F)F)CC1`: the inhibition is -2.2%. The result for `CCOC(=O)c1c(CSc2ccc(C)cc2)n(C)c2cc(Br)c(O)c(CN(C)C)c12` reads -29.9%. The result for `CN1C=C/C(=C\c2cc[n+](C)c3ccccc23)c2ccccc21` reads 20.8%. `Nc1nc(CCl)nc(Nc2ccccc2)n1`: the inhibition is 36.6%. On to `CC(C)C[C@H](N)c1nnc(SCc2ccc(Cl)cc2)o1`, for which the inhibition is 20.5% (active). In the case of `COc1ccc(C2c3cc(OC)c(OC)cc3CCN2C(=O)c2ccccc2)cc1OC` (centres undefined), the inhibition was -31.9%. The result for `CC1CCCCC1NC(=O)CN1C(=O)CSc2cc(S(=O)(=O)N3CCCCCC3)ccc21` (centres undefined) reads -19.4%; that for `CN(C)/C=C1\N=C(c2cccnc2Oc2ccc(Cl)cc2)OC1=O`, -11.9%; that for `O=C(N/N=C/c1ccccn1)c1cccc([N+](=O)[O-])c1`, 20%. Consider `O=C1NC(=O)/C(=C\c2ccc(OCc3cccc(C(=O)O)c3)c(Cl)c2)N1`, for which the inhibition is -17.1%. Regarding `CC(C)(C)C(=O)NC1(C(F)(F)F)NC(=O)N(c2ccccc2F)C1=O` (centres undefined), the inhibition was 2.6%. As to `Nc1nc(-c2ccccc2)c(N=Nc2cccc3ccccc23)s1`, the inhibition was -6.2%. `COc1cc(OC)cc(C(=O)NC2CC(C)(C)NC(C)(C)C2)c1`: the inhibition was 83% (active). `O=C(COC(=O)COc1ccccc1[N+](=O)[O-])Nc1ccccc1Br`: the inhibition is 9.3%. Turning to `Cc1cc(C)c2c(N)c(C(=O)c3ccc(Cl)cc3Cl)sc2n1`, the inhibition was 81.7% (active). As for `CC(C)CC(=O)NC(C)C(c1cccs1)N1CCOCC1` (centres undefined), the inhibition was -10.9%. Regarding `Cc1cc(Cl)ccc1NC(=S)N1CCN(Cc2ccc3c(c2)OCO3)CC1`, the inhibition was 79.9% (active). Consider `Cc1nc(-c2ccc(C(=O)Nc3cccc(F)c3)cc2)cs1`, for which the inhibition was 26.3%. For `COc1ccc(S(=O)(=O)NCCc2c(C)nn(C)c2Oc2ccccc2)cc1` the value was -4.8%. Consider `Cc1ccc(C(C(=O)NC2CCCC2)N(C(=O)Cc2cccs2)c2ccc3c(c2)OCCO3)cc1` (centres undefined), for which the inhibition was -7.5%. Take `COc1ccc(CCNC(=S)NC(=O)c2cccc(Cl)c2)cc1OC`: the inhibition was -2.1%. Consider `CC(C)N(CCCNC(=O)c1ccc(CS(=O)(=O)c2c(Cl)cccc2Cl)o1)Cc1ccccc1`, for which the inhibition is -4.4%.

For the compound `Cc1cccc(NS(=O)(=O)c2cccc(C(=O)Nc3cccc(C(=O)O)c3)c2)c1`, the inhibition was -23.8%.

On to `COc1ccc(NC(=O)Cc2c(C)n(C(=O)c3ccc(Cl)cc3)c3ccc(OC)cc23)cc1`, for which the inhibition is -13.3%.

As for `COc1ccc(CNC(=O)C2CCCN(S(=O)(=O)c3ccc(Br)s3)C2)cc1` (centres undefined), the inhibition was -13.3%. For `COc1cccc(N2CCN(C(C)C(=O)NC34CC5CC(CC(C5)C3)C4)CC2)c1` (centres undefined), the inhibition is -31.5%. With `CCN(CC)CCCNC1=C(Cl)C(=O)c2ccccc2C1=O`, the inhibition is 98.9% (active). Take `CCCNC(=O)CN1C(=O)COc2ccc(S(=O)(=O)N3CCCCCC3)cc21`: the inhibition is -13.3%. On to `Cc1ccc(C)c(C(=O)CN2C(=O)c3ccccc3S2(=O)=O)c1`, for which the inhibition is 9.1%. For the compound `CC12C(=O)N(Cc3ccco3)C(=O)C1C1c3ccccc3C2c2ccccc21` (centres undefined), the inhibition is 28.8%. On to `O=S(=O)(c1ccccc1)N(Cc1ccccc1)c1ccccn1`, for which the inhibition was -18.3%. Take `CC(=O)N1CCOc2ccc(S(=O)(=O)NC(C)c3ccccc3)cc21` (centres undefined): the inhibition was 1.8%. Regarding `COc1ccccc1N1CCN(C(=O)CSc2nc3ccccc3nc2N2CCCCC2)CC1`, the inhibition was 8.8%. With `CCOC(=O)c1c(NC(=O)C(=O)N/N=C/c2ccccc2OC)sc2c1CCCCC2`, the inhibition is 7.6%. The result for `Cc1c(/C=N/NC(=O)c2ccc(O)cc2)c2ccccn2c1C(=O)c1ccc(F)cc1` reads 17.9%; that for `O=C(CCl)Nc1cccc(Oc2cnccn2)c1`, 32.3% (active). Consider `Cc1ccc(C(=O)N2CCOCC2)cc1S(=O)(=O)N1CCCCC1`, for which the inhibition was -11.7%. Regarding `COc1ccc(N2C(=O)c3ccccc3NC2c2cccnc2)cc1` (centres undefined), the inhibition is -14.4%.

On to `Cc1ccc(/C=C/C(=O)c2c(C)nc3ccccn23)cc1`, for which the inhibition was -11.3%. As to `CC(=O)N1CCc2cc(S(=O)(=O)Nc3cccc(C(F)(F)F)c3)ccc21`, the inhibition was 30.6%. For `COc1ccccc1-c1cc(C(F)(F)F)nc(S(=O)(=O)CCCC(=O)Nc2cc(C)on2)n1`, the inhibition is 37%. For the compound `CCOC(=O)c1cnn(-c2ccc(C(F)(F)F)cn2)c1N`, the inhibition is -92.9%.

As for `CC(=O)C1=C(O)C(=O)N(c2nccs2)C1c1ccccc1` (centres undefined), the inhibition was -8.5%. For `Cc1ccc(-c2nnn(CC(=O)N(Cc3ccccc3F)C(C(=O)NC3CCCC3)c3ccncc3)n2)o1` (centres undefined), the inhibition is -44.1%. As to `Cc1nn(-c2ccccc2)c2c1P(=O)(O)/C(=C1\N(C)c3ccccc3C1(C)C)C=N2`, the inhibition is -9%. The result for `O=Nc1c(O)n(Cc2ccccc2)c2ccccc12` reads 9.5%; that for `CCN(CC)c1ccc(C(=O)n2cnc3ccccc32)cc1`, 38.7% (active); that for `Oc1csc(Cc2nc(-c3ccc(-c4ccccc4)cc3)cs2)n1`, 31.2%. With `CCN(CC)c1ccc(/C=N/NC(=O)Nc2ccccc2)cc1`, the inhibition is -54%. For `CCOC(=O)C(=Cc1ccccc1OC)C(=O)OCC`, the inhibition is 47.6% (active). For `CCN(C(=O)COC(=O)/C=C/c1cccc([N+](=O)[O-])c1)c1ccccc1` the value was -31.8%. In the case of `Cc1nnc(NC(=O)c2c(F)c(F)c(F)c(F)c2F)s1`, the inhibition was -22.9%. For `COc1ccc(CCNC(=O)CSc2ccc(-c3ccco3)nn2)cc1OC` the value was -15.4%; for `Cn1c(=O)c2c(nc(SCC(=O)NCC3CCCO3)n2Cc2ccc(F)cc2)n(C)c1=O` (centres undefined), -8.2%.

With `O=C(NCc1ccco1)C12CN(Cc3ccccc3)CC1C(c1ccc([N+](=O)[O-])cc1)=NO2` (centres undefined), the inhibition was 10.3%. For `CN(C)/C=C(\C=N\OCc1ccc(Cl)cc1Cl)C(=O)Nc1ccc(Cl)c(Cl)c1` the value was 95.7% (active). `Cc1nc(NC(=O)/C=C/c2ccccc2)n[nH]1`: the inhibition was 51.1%. `COc1ccccc1OCCCC(=O)NC(C)c1ccccc1` (centres undefined): the inhibition is -14.4%. The result for `O=C(NCCc1ccccc1)C(c1cccs1)N(C(=O)c1csnn1)C1CC1` (centres undefined) reads -15.8%; that for `Cc1cccc(Nc2nc3c(s2)CCCC3)c1`, -49.8%. For `OCCN1CCN(Cc2cc(Cl)c3cccnc3c2O)CC1` the value was 26.4%; for `O=C(NN1CCOCC1)c1ccc(Cl)cc1[N+](=O)[O-]`, -11.4%; for `CN(C)S(=O)(=O)c1cccc(C(=O)Nc2ccccc2N2CCCCC2)c1`, -14.5%.

On to `CCOc1cccc(-c2cc(C(=O)Nc3ccon3)c3ccccc3n2)c1`, for which the inhibition is -14%. On to `Oc1ccc(Cl)cc1C=Nc1ccc2c3c(cccc13)CC2`, for which the inhibition was 38.7%. The result for `CCOC(=O)c1cccc(NC(=O)c2ccc3c(c2)OCO3)c1` reads -56.6%. As to `Oc1c(Br)cc(Br)cc1C=NCc1ccc(F)cc1`, the inhibition was 64.2% (active).

With `COc1ccc(C2C=C(Nc3ccccc3)C(=O)N2c2ccccc2)cc1OC` (centres undefined), the inhibition was 4.9%. Regarding `O=C(Nc1ccccc1)NN(C(=O)CCl)c1ccccc1`, the inhibition was 73.9% (active).

As to `O=C1CCCN1CCC(=O)N1CCCC(Nc2ccc(F)c(F)c2)C1` (centres undefined), the inhibition is -39.2%. Turning to `CC[n+]1ccc(/C=C/c2c[nH]c3ccccc23)cc1`, the inhibition was 3.8%. Turning to `CC1CSc2ccccc2NC1=S` (centres undefined), the inhibition is -19.1%. With `Cc1c(C)c2ccc(O[C@@H]3O[C@H](CO)[C@H](O)[C@H](O)[C@H]3O)cc2oc1=O`, the inhibition is -1%.

For the compound `COc1ccc(-c2cn(-c3ccc(Br)cc3)c3[n+]2CCS3)cc1`, the inhibition is -4.3%. Regarding `CN(C)c1nc2n(c(=O)n1)CCS2`, the inhibition was -11.7%. On to `O=C(Nc1ccccc1)c1cnc2ccccc2n1`, for which the inhibition is -56.8%.

`CCOC(=O)N1CCN=C1SCc1ccc(Cl)c(Cl)c1`: the inhibition was -47.1%. On to `CN1CCN(S(=O)(=O)c2cccc(C(=O)N(c3ccccn3)C3CCCCC3)c2)CC1`, for which the inhibition is -0.4%. Regarding `COc1ccccc1N(C(=O)c1ccco1)C(C(=O)NC1CCCC1)c1ccc(N2CCOCC2)cc1` (centres undefined), the inhibition is 37.6%.

With `Cc1cc(C(F)(F)F)nn1CC(=O)NNC(=S)NCC(C)C`, the inhibition was -1.1%. For `O=C(CSCCSCC(=O)c1ccco1)c1ccco1`, the inhibition is -26.9%. For `Cc1ccc(C)c(C(C)NC(=S)NCc2ccc(F)cc2)c1` (centres undefined) the value was 52.6% (active).

As for `COc1ccc2c(CC(=O)Nc3ccccc3OC)coc2c1`, the inhibition is 57.6% (active). For `CSc1nnc2c3cc(F)ccc3n(Cc3ccccc3)c2n1` the value was -1.5%. Turning to `O=C(N/N=C/C=C/c1ccccc1)c1cc(C2CC2)[nH]n1`, the inhibition was 0.1%. Consider `Cc1cccc(-c2nnc(SCC(=O)NC3CC3)n2C)c1`, for which the inhibition was -27.5%. The result for `COCC(=O)N(Cc1cc2cc(OC)ccc2[nH]c1=O)c1ccc(C)cc1` reads -12.1%; that for `COc1cc(C2C(C#N)=C(N)N(c3cccnc3)C3=C2C(=O)CC(C)(C)C3)ccc1O` (centres undefined), 9.6%. For `CC1CCc2c(c3ccccc3n2C(=O)CCl)C1` (centres undefined) the value was 74.2% (active); for `CCOC(=O)CSc1nc(-c2ccccc2)cc(C(F)(F)F)n1`, -48.1%; for `N#C/C(=C\c1cccc([N+](=O)[O-])c1)c1nnc2n1CCCCC2`, 9%.

For `CCOc1ccc(NC(=O)c2cccnc2Cl)c([N+](=O)[O-])c1`, the inhibition is -27.8%. Turning to `Cn1nc(-c2ccccc2)c2cc(C(=O)O)sc21`, the inhibition is -19.4%.

In the case of `CCC/C(O)=C1\C(=O)CCCC1=NCCc1c(C)[nH]c2ccc(OC)cc12`, the inhibition was 65.4% (active). On to `Cc1ccc(CNC(=O)Cc2ccc(-n3cccc3)cc2)cc1`, for which the inhibition is -32.1%.
